Values joined by “and” are separate entries in the source; they are usually repeats but may differ in a detail not shown here. Identical values can stand only once. Like-named read-outs stand apart in the source and are kept apart here.
Legend:
[1] = system: INSRR; conditions: concentration: 1 μM, replicates: in singlicate, n = 1
[2] = system: INSR; conditions: concentration: 1 μM, replicates: in singlicate, n = 1
[3] = system: IRAK1; conditions: concentration: 1 μM, replicates: in singlicate, n = 1
[4] = system: IRAK3; conditions: concentration: 1 μM, replicates: in singlicate; n = 1
[5] = system: IRAK4; conditions: concentration: 1 μM, replicates: in singlicate, n = 1
[6] = system: ITK; conditions: concentration: 1 μM, replicates: in singlicate, n = 1
[7] = system: JAK1(JH1domain-catalytic); conditions: concentration: 1 μM, replicates: in singlicate, n = 1
[8] = system: JAK1(JH2domain-pseudokinase); conditions: concentration: 1 μM, replicates: in singlicate, n = 1
[9] = system: JAK2(JH1domain-catalytic); conditions: concentration: 1 μM, replicates: in singlicate, n = 1
[10] = system: JAK3(JH1domain-catalytic); conditions: concentration: 1 μM, replicates: in singlicate; n = 1
[11] = system: T1, JNK1; conditions: concentration: 1 μM, replicates: in singlicate, n = 1
T1 construct: gene MAPK8

[12] = system: T2, JNK2; conditions: concentration: 1 μM, replicates: in singlicate, n = 1
T2 construct: gene MAPK9

[13] = system: T3, JNK3; conditions: concentration: 1 μM, replicates: in singlicate, n = 1
T3 construct: gene MAPK10

[14] = system: KIT-autoinhibited; conditions: concentration: 1 μM, replicates: in singlicate, n = 1
[15] = system: KIT; conditions: concentration: 1 μM, replicates: in singlicate, n = 1
[16] = system: LATS1; conditions: concentration: 1 μM, replicates: in singlicate, n = 1
[17] = system: LATS2; conditions: concentration: 1 μM, replicates: in singlicate, n = 1
[18] = system: LCK; conditions: concentration: 1 μM, replicates: in singlicate, n = 1
[19] = system: LIMK1; conditions: concentration: 1 μM, replicates: in singlicate; n = 1
[20] = system: LIMK2; conditions: concentration: 1 μM, replicates: in singlicate, n = 1
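Also: KINOMEscan kinase panel screen.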

Q: `Cc1cccc(-c2nc(Nc3ccc4[nH]nnc4c3)c3ccccc3n2)n1` [GW867587] was tested. Which “%Inh” value [1] did it give?
A: 0%

Q: And the “%Inh” value [2]?
A: 0%

Q: What about the “%Inh” value [3] of the same molecule?
A: 0%

Q: And the “%Inh” value [4]?
A: 0%

Q: What about the “%Inh” value [5] of the same molecule?
A: 0%

Q: What about the “%Inh” value [6] of the same molecule?
A: 0%

Q: And the “%Inh” value [7]?
A: 0%

Q: And the “%Inh” value [8]?
A: 52%

Q: What about the “%Inh” value [9] of the same molecule?
A: 22%

Q: And the “%Inh” value [10]?
A: 0%

Q: And the “%Inh” value [11]?
A: 0%

Q: What about the “%Inh” value [12] of the same molecule?
A: 0%

Q: What about the “%Inh” value [13] of the same molecule?
A: 0%

Q: What about the “%Inh” value [14] of the same molecule?
A: 0%

Q: What about the “%Inh” value [15] of the same molecule?
A: 0%

Q: And the “%Inh” value [16]?
A: 0%

Q: What about the “%Inh” value [17] of the same molecule?
A: 0%

Q: What about the “%Inh” value [18] of the same molecule?
A: 7%

Q: And the “%Inh” value [19]?
A: 0%

Q: What about the “%Inh” value [20] of the same molecule?
A: 0%

Q: What does the source list for `Fc1cccc(COc2ccc(Nc3ncnc4cc[nH]c34)cc2Cl)c1`?
A: %Inh [1]: 0%; %Inh [2]: 0%; %Inh [3]: 6%; %Inh [4]: 0%; %Inh [5]: 4%; %Inh [6]: 13%; %Inh [7]: 0%; %Inh [8]: 36%; %Inh [9]: 19%; %Inh [10]: 0%; %Inh [11]: 33%; %Inh [12]: 17%; %Inh [13]: 46%; %Inh [14]: 6%; %Inh [15]: 24%; %Inh [16]: 26%; %Inh [17]: 25%; %Inh [18]: 25%; %Inh [19]: 22%; %Inh [20]: 17%

Q: Which results are given for `FC(F)(F)c1ccc(-c2nn3ncccc3c2-c2ccnc(Nc3cccc(C(F)(F)F)c3)n2)cc1` [GW828205]?
A: %Inh [1]: 0%; %Inh [2]: 0%; %Inh [3]: 0%; %Inh [4]: 11%; %Inh [5]: 0%; %Inh [6]: 15%; %Inh [7]: 0%; %Inh [8]: 5%; %Inh [9]: 0%; %Inh [10]: 0%; %Inh [11]: 0%; %Inh [12]: 0%; %Inh [13]: 0%; %Inh [14]: 2%; %Inh [15]: 43%; %Inh [16]: 0%; %Inh [17]: 0%; %Inh [18]: 25%; %Inh [19]: 0%; %Inh [20]: 0%

Q: How did the “%Inh” value [1] turn out when `CCC(CC)(CC)n1cnc2c(N)ncnc21` [SKF-97620] was run?
A: 4%

Q: And the “%Inh” value [2]?
A: 0%

Q: And the “%Inh” value [3]?
A: 33%

Q: And the “%Inh” value [4]?
A: 0%

Q: What about the “%Inh” value [5] of the same molecule?
A: 0%

Q: What about the “%Inh” value [6] of the same molecule?
A: 9%

Q: And the “%Inh” value [7]?
A: 10%

Q: And the “%Inh” value [8]?
A: 0%

Q: What about the “%Inh” value [9] of the same molecule?
A: 22%

Q: What about the “%Inh” value [10] of the same molecule?
A: 22%

Q: And the “%Inh” value [11]?
A: 29%

Q: And the “%Inh” value [12]?
A: 24%

Q: What about the “%Inh” value [13] of the same molecule?
A: 4%

Q: And the “%Inh” value [14]?
A: 0%

Q: And the “%Inh” value [15]?
A: 0%

Q: What about the “%Inh” value [16] of the same molecule?
A: 24%

Q: And the “%Inh” value [17]?
A: 0%

Q: And the “%Inh” value [18]?
A: 14%

Q: What about the “%Inh” value [19] of the same molecule?
A: 10%

Q: What about the “%Inh” value [20] of the same molecule?
A: 0%

Q: For `OCCOCCn1ccc2ncnc(Nc3ccc(Oc4cccc(Cl)c4)c(Cl)c3)c21`, which “%Inh” value [1] is on record?
A: 0%

Q: What about the “%Inh” value [2] of the same molecule?
A: 0%

Q: And the “%Inh” value [3]?
A: 0%

Q: And the “%Inh” value [4]?
A: 0%

Q: And the “%Inh” value [5]?
A: 0%

Q: What about the “%Inh” value [6] of the same molecule?
A: 0%

Q: What about the “%Inh” value [7] of the same molecule?
A: 0%

Q: And the “%Inh” value [8]?
A: 38%

Q: And the “%Inh” value [9]?
A: 0%

Q: What about the “%Inh” value [10] of the same molecule?
A: 0%

Q: And the “%Inh” value [11]?
A: 0%

Q: What about the “%Inh” value [12] of the same molecule?
A: 0%

Q: And the “%Inh” value [13]?
A: 0%

Q: And the “%Inh” value [14]?
A: 0%

Q: And the “%Inh” value [15]?
A: 0%

Q: And the “%Inh” value [16]?
A: 0%

Q: And the “%Inh” value [17]?
A: 0%

Q: And the “%Inh” value [18]?
A: 41%

Q: What about the “%Inh” value [19] of the same molecule?
A: 0%

Q: What about the “%Inh” value [20] of the same molecule?
A: 0%

Q: What does the source list for `COc1ccc(NC(=O)c2ccc(-c3cc(-c4nnc(C)o4)ccc3C)cc2)cc1` [GW595885]?
A: %Inh [1]: 0%; %Inh [2]: 0%; %Inh [3]: 37%; %Inh [4]: 0%; %Inh [5]: 16%; %Inh [6]: 6%; %Inh [7]: 9%; %Inh [8]: 0%; %Inh [9]: 12%; %Inh [10]: 0%; %Inh [11]: 20%; %Inh [12]: 17%; %Inh [13]: 12%; %Inh [14]: 0%; %Inh [15]: 64%; %Inh [16]: 0%; %Inh [17]: 0%; %Inh [18]: 18%; %Inh [19]: 3%; %Inh [20]: 0%

Q: How did the “%Inh” value [1] turn out when `O=C(Nc1ccccc1F)NC1CCN(c2ccnc(Nc3ccc(F)cc3)n2)C1` (centres unmarked) [GSK1379722] was run?
A: 0%

Q: What about the “%Inh” value [2] of the same molecule?
A: 0%

Q: What about the “%Inh” value [3] of the same molecule?
A: 34%

Q: What about the “%Inh” value [4] of the same molecule?
A: 14%

Q: What about the “%Inh” value [5] of the same molecule?
A: 14%

Q: And the “%Inh” value [6]?
A: 12%

Q: What about the “%Inh” value [7] of the same molecule?
A: 12%

Q: And the “%Inh” value [8]?
A: 0%

Q: What about the “%Inh” value [9] of the same molecule?
A: 8%

Q: What about the “%Inh” value [10] of the same molecule?
A: 0%

Q: And the “%Inh” value [11]?
A: 29%

Q: And the “%Inh” value [12]?
A: 31%

Q: What about the “%Inh” value [13] of the same molecule?
A: 23%

Q: What about the “%Inh” value [14] of the same molecule?
A: 0%

Q: What about the “%Inh” value [15] of the same molecule?
A: 5%

Q: What about the “%Inh” value [16] of the same molecule?
A: 0%

Q: What about the “%Inh” value [17] of the same molecule?
A: 0%

Q: What about the “%Inh” value [18] of the same molecule?
A: 14%

Q: What about the “%Inh” value [19] of the same molecule?
A: 10%

Q: What about the “%Inh” value [20] of the same molecule?
A: 0%

Q: `Cl.Cn1ccc(-c2cccc(Nc3ccnc4cc(-c5nccs5)ccc34)c2)n1` [GW525701] was tested. Which “%Inh” value [1] did it give?
A: 0%

Q: And the “%Inh” value [2]?
A: 0%

Q: And the “%Inh” value [3]?
A: 41%

Q: What about the “%Inh” value [4] of the same molecule?
A: 0%

Q: What about the “%Inh” value [5] of the same molecule?
A: 15%

Q: And the “%Inh” value [6]?
A: 7%

Q: And the “%Inh” value [7]?
A: 18%

Q: And the “%Inh” value [8]?
A: 0%

Q: And the “%Inh” value [9]?
A: 0%

Q: And the “%Inh” value [10]?
A: 0%

Q: What about the “%Inh” value [11] of the same molecule?
A: 12%

Q: And the “%Inh” value [12]?
A: 13%

Q: And the “%Inh” value [13]?
A: 2%

Q: And the “%Inh” value [14]?
A: 0%

Q: What about the “%Inh” value [15] of the same molecule?
A: 33%

Q: What about the “%Inh” value [16] of the same molecule?
A: 0%

Q: And the “%Inh” value [17]?
A: 0%

Q: And the “%Inh” value [18]?
A: 3%

Q: What about the “%Inh” value [19] of the same molecule?
A: 0%

Q: And the “%Inh” value [20]?
A: 0%

Q: Which results are given for `Cl.Fc1ccccc1COc1ccc(Nc2ncnc3ccc(-c4nnc(C(F)(F)F)o4)cc23)cc1Cl` [GW424170]?
A: %Inh [1]: 0%; %Inh [2]: 0%; %Inh [3]: 0%; %Inh [4]: 0%; %Inh [5]: 0%; %Inh [6]: 4%; %Inh [7]: 7%; %Inh [8]: 0%; %Inh [9]: 6%; %Inh [10]: 0%; %Inh [11]: 0%; %Inh [12]: 4%; %Inh [13]: 0%; %Inh [14]: 0%; %Inh [15]: 13%; %Inh [16]: 0%; %Inh [17]: 0%; %Inh [18]: 12%; %Inh [19]: 0%; %Inh [20]: 16%

Q: What does the source list for `COc1ccc(-c2nc3n(c2-c2ccncc2)CCC3)cc1` [SKF-104493]?
A: %Inh ([1]; 1 µM): 1% and 0%; %Inh ([2]; 1 µM): 5% and 0%; %Inh ([3]; 1 µM): 12% and 0%; %Inh ([5]; 1 µM): 0% and 2%; %Inh ([6]; 1 µM): 0% and 1%; %Inh ([7]; 1 µM): 0% and 9%; %Inh ([8]; 1 µM): 43% and 41%; %Inh ([9]; 1 µM): 11% and 0%; %Inh ([11]; 1 µM): 46% and 22%; %Inh ([12]; 1 µM): 37% and 50%; %Inh ([13]; 1 µM): 47% and 65%; %Inh ([14]; 1 µM): 0% and 19%; %Inh ([15]; 1 µM): 0% and 25%; %Inh ([16]; 1 µM): 0% and 19%; %Inh ([17]; 1 µM): 16% and 12%; %Inh ([18]; 1 µM): 26% and 23%; %Inh ([20]; 1 µM): 0% and 3%
